# Only some compounds are listed: those with a hit (about 1.8% of all), similar ones and a draw of the others.
# GC-A act – GC-A stimulated cGMP production enhancers – HEK293 GC-A cells, cGMP TR-FRET, EC30 ANP, primary screen | Atrial natriuretic peptide receptor 1 (Homo sapiens), P16066 | 0% at EC30 ANP, 100% saturating ANP | activation, % at 10 µM | hit rate 0.14% among 370,000 | AID 1671463, 2021; in the data active means activation above about 40%
# Target sequence (P16066 whole entry, looked up): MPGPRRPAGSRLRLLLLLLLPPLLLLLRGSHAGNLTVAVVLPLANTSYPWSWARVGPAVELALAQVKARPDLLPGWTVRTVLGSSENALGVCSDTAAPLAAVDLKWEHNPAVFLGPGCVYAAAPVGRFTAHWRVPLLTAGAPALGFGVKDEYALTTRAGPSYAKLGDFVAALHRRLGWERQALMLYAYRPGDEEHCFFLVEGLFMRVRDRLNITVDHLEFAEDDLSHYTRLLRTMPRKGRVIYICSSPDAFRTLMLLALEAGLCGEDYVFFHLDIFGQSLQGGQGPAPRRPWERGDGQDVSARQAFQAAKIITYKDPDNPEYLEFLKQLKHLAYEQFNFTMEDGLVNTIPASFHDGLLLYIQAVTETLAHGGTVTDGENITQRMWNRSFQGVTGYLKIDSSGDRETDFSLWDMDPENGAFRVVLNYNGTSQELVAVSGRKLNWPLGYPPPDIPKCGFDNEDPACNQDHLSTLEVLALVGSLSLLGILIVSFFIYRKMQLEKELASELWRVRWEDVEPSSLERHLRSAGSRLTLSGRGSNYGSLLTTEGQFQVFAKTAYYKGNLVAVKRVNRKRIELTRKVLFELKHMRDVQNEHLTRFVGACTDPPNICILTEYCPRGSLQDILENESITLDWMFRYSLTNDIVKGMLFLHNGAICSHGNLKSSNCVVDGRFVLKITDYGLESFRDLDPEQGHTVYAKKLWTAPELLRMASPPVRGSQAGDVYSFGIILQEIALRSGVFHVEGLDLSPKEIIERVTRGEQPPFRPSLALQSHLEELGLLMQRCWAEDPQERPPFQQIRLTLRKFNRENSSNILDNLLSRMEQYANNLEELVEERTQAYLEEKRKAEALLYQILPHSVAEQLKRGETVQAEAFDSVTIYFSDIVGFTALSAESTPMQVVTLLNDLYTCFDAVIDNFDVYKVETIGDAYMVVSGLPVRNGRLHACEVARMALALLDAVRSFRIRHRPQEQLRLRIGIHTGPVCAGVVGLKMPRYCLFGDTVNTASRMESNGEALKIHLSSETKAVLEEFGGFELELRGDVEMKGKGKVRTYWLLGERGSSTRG
# Exocytosis inh – LAMP-1 surface exposure blockers, TALL-104 cells – cell-based, flow cytometry, MLPCN library, primary screen; inhibition, % at 10 µM; hit rate 0.66% among 360,000; TALL-104 LAMP-1 surface exposure; cells stimulated with thapsigargin and PMA;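 active means inhibition above about 55%, limit read from the data; inconclusive means no clear call, values can overlap the other calls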
# Myeloid diff 2 – induction of myeloid progenitor differentiation, primary screen, cell-based, flow cytometry, MLPCN library; ER-HoxA9 myeloid progenitors, lysozyme-GFP differentiation; calls only at 10 µM; hit rate 1% among 360,000;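 active means normalized GFP-positive differentiation at or above the plate's own cutoff, the solvent-only control mean plus 3 SD; inconclusive means no clear call, values can overlap the other calls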;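 further: cells exposed to compound for four days before flow analysis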
# NPR2 activator – human GC-B receptor activators, primary screen, HEK293 GC-B cells, cGMP TR-FRET, EC30 CNP. 0% at EC30 CNP, 100% saturating CNP. activation, % at 10 µM. AID 1920062, 2024. Atrial natriuretic peptide receptor 2 (Homo sapiens), P20594. hit rate 0.11% among 370,000;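 active means activation at 10 µM reaching about 35% in either raw or pattern-adjusted values, limit read from the data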
# Numbers without * were called inactive; i = inactive; ? = inconclusive; · = no result shown; + = active, no number.
SMILES,GC-A act,Exocytosis inh,Myeloid diff 2,NPR2 activator
COC(=O)C(C)(C)NC(=O)c1cccs1,3.9,0.0,i,0.8
NC(Cc1ccc(C(F)(F)F)cc1)c1csc(NC(=O)Nc2ccccc2Oc2ccccc2)n1 (centres undefined),1.5,19.1,+,11.3
CC(C)(C)c1ccc(S(=O)(=O)NCCc2ccncc2)cc1,2.6,-1.2,i,-0.5
O=[N+]([O-])c1ccc2c(c1)CCCO[C@]21O[C@H](CCO)C[C@H](O)[C@H]1O,0.3,·,·,-0.2
CC(C)CC(=O)NC(=S)Nc1ccc(N2CCOCC2)cc1,0.9,-9.6,+,2.1
CC(C)(C)OC(=O)N1CCC[C@@H]1C(=O)NCc1ccccc1Cl,1.1,0.0,i,-2.6
COc1ccc(-n2c(N)c(C(=O)NCC3CCCO3)c3nc4ccccc4nc32)c(OC)c1 (centres undefined),40.5*,3.2,i,39.7*
NS(=O)(=O)c1ccc(NC(=O)CSc2nc3ccccc3c(=O)n2-c2ccc(Br)cc2)cc1,-0.8,·,·,-0.1
CCCCCCSc1ccc(-c2nc3cc(C)ccn3c2NC2CCCCC2)cc1,7.1,1.6,i,-0.1
CC1(C)CCN2CCC(C)(C)c3c(O)ccc1c32,-5.0,16.6,+,1.9
CC(C)n1nnnc1C1(C)CCCCC(=O)N1Cc1cccc(C(F)(F)F)c1 (centres undefined),-2.1,·,·,0.5
Cc1ccccc1-n1sc2cc(F)ccc2c1=O,11.8,70.7*,i,12.1
CN(CC(=O)Nc1ccc(F)cc1)C(=O)c1cc(-c2ccco2)nc2ccccc12,0.9,1.3,i,-1.2
Cn1cccc1C(=O)N1CCN(S(=O)(=O)c2ccc(F)cc2)CC1,-0.1,·,·,-5.3
c1ccc(Cn2c(SCC3CCC3)nnc2-c2cccnc2)cc1,-6.9,·,·,1.8
CC/C(C)=N/NC(=O)c1[nH]c2ccc(C)cc2c1-c1ccccc1,4.0,-1.6,+,2.9
CCOC(=O)CCCNC(=O)O[C@@H]1CC[C@@]23CCCN2C(=O)CCC[C@H]3C1,3.3,·,·,-3.3
COc1ccc(-n2c(C)cc(C(=O)COC(=O)Cc3n[nH]c(=O)c4ccccc34)c2C)cc1,-1.5,5.7,?,-2.4
CCN(CC(=O)Nc1ccccc1C(F)(F)F)C(=O)c1ccc(-n2nc(C)c(CCC(=O)OC)c2C)cc1,0.9,-1.8,i,-1.4
CCOC(=O)C1=C(C)NC(=O)NC1c1ccc(N2CCC(c3ccccc3)=N2)cc1 (centres undefined),0.4,-3.1,+,-3.1
CN1/C(=C\C(=O)COC(=O)Cn2nnc(-c3ccccc3)n2)C(C)(C)c2ccccc21,34.7,14.2,+,5.4
O=C(OCn1ncc(Br)c(Br)c1=O)c1ccccc1Cl,·,97.5*,?,·
Nc1nc2ccc([N+](=O)[O-])cc2[nH]1,3.5,-10.9,i,-2.6
Cc1ccc(C(O)c2ncc(-c3ccc(C(F)(F)F)cc3)[nH]2)cc1F (centres undefined),-2.3,3.3,i,3.5
O=[N+]([O-])c1ccc(N=Nc2c(Cl)cc(O)cc2Cl)cc1,29.8,78.8*,?,1.2
SMILES,GC-A act,Exocytosis inh,Myeloid diff 2,NPR2 activator
CN(C)c1ccc(-c2ccnc3c2CC(C)(C(=O)NCc2ccncc2)O3)cc1 (centres undefined),-1.4,6.5,i,-3.0
C[C@@H]1CN([C@H](C)CO)C(=O)c2cc(Br)cnc2O[C@H]1CN(C)Cc1ccccc1F,-2.4,·,·,-1.4
COc1cc(C=Nn2c(-c3n[nH]c4c3CCC4)n[nH]c2=S)ccc1OCc1ccccc1,-5.8,·,·,-5.5
CC(N)=Nc1ccc([N+](=O)[O-])cc1,0.5,0.7,i,-5.0
Cc1ccc(/C=C2/C(=O)N(c3ccccc3)C(=S)N2C)o1,3.8,82.9*,i,0.9
COC(=O)c1cc(-c2cccc(C#N)c2)c(=O)n2c1CCC2,-4.1,·,·,-0.8
CC(C)(C)c1nc(CN2CCOCC2)ccc1O,3.2,-1.0,i,1.9
CC1(C)Cc2c(c(N3CCOCC3)nc3sc4c(NCCN5CCOCC5)nnnc4c23)CS1,44.4*,0.2,i,42.2*
CCCC/C=C1/[C@H](c2ccc(Cl)cc2)N(Cc2ccc3c(c2)OCO3)C2=N[C@H](c3ccccc3)CC(=O)N21,-0.8,·,·,3.5
COCCOCC(=O)Nc1ccc(S(=O)(=O)Nc2cc(C)nc(C)n2)cc1,3.5,-0.2,+,0.2
CCCCOP(=O)(OCCCC)C1(NS(=O)(=O)c2ccccc2)C=CC(=O)c2ccccc21 (centres undefined),-21.6,99.4*,i,-13.8
Nc1ccc2nc(-c3cccc(-c4nc5ccc(N)cc5[nH]4)n3)[nH]c2c1,-8.6,3.3,+,-1.0
CN(CC(=O)Nc1ccc(F)cc1)C(=O)COC(=O)CN1C(=O)NC2(CCCC2)C1=O,2.3,8.7,i,-2.2
Cc1cccn2c(=O)c(/C=C(\C#N)C(=O)NCc3ccco3)c(N3CCCCC3)nc12,-1.0,-8.0,+,-6.8
Cc1ccc(CSc2nc3ccccc3c(=O)[nH]2)cc1,-2.6,3.2,i,-8.9
COP(=O)(OC)C(Cc1ccccc1)NC(=O)CNC(=O)OCc1ccccc1 (centres undefined),-2.7,·,·,-0.7
CCC(=O)N1CCc2cc(Br)c(S(=O)(=O)N3CCCC(C(=O)NC(C)(C)C)C3)cc21 (centres undefined),2.2,·,·,3.3
CC(C)OC(=O)c1cc(C(=O)c2cc(F)ccc2O)coc1=N,2.3,1.7,+,-12.5
CCOC(=O)C1(Cc2cccc(F)c2)CCN(Cc2nc(CC)[nH]c2C)CC1,7.5,0.5,+,5.3
CC[N+]1=C(C)C(C)(C)c2cc(C)ccc21,-1.4,9.8,+,3.2
Cc1cc(-c2ccc(N3CCOCC3)cc2)nc2ccccc12,11.9,-6.5,+,-4.4
Cc1ccc(S(=O)(=O)N2C[C@H]3C(=O)C[C@@H](c4ccccc4)N(S(=O)(=O)c4ccc(C)cc4)[C@H]3C[C@H]2c2cccc(Cl)c2)cc1,4.3,-0.8,+,8.2
N#Cc1ccc(CSc2nnc(-c3ccccc3)n2Cc2ccco2)cc1,-10.9,-0.5,+,-10.8
COc1cccc(CN(C)C(=O)CCNC(=O)c2ccc(Br)cc2)c1,-4.8,-2.4,+,-1.6
C=C1C(=O)[C@]23C[C@H]1CCC2[C@]1(C)C(=O)CC[C@@](C)(C(=O)O)C1C[C@@H]3O (some centres undefined),0.5,26.2,+,6.4
SMILES,GC-A act,Exocytosis inh,Myeloid diff 2,NPR2 activator
O=C(NC1CCCCN(Cc2cccc(Cl)c2)C1=O)c1ccccn1 (centres undefined),-4.9,·,·,4.7
CN(C)c1ccc(C=c2c3ccccc3n3c2cc(-c2ccccc2)[n+]3C)cc1,-26.1,88.9*,?,-15.3
CC(C)(C)C(=O)/C=c1\s/c(=C\c2ccc(-c3ccc([N+](=O)[O-])cc3)o2)c(=O)n1CC(=O)NC(N)=O,8.2,58.3*,+,-5.5
CN(C)S(=O)(=O)c1cccc(C(=O)NC2CCCc3ccccc32)c1 (centres undefined),-0.9,0.3,i,1.1
O=C1c2ccccc2S(=O)(=O)N1CC(O)Cn1ccc2ccccc21 (centres undefined),-3.0,-2.1,+,0.2
Nc1cc(=O)[nH]c(SCC(=O)Nc2cccc([N+](=O)[O-])c2)n1,0.7,-6.7,+,1.2

# Screening data: PubChem BioAssay, several laboratories
